Results: PubChem BioAssay
“And” between values parts separate entries of the source, which are not always exact repeats. Equal values may be shown once. Records with an inconclusive call do not appear. Some structures have more than one record in an assay (separate samples or runs), and their calls can disagree. The source made the active and inactive calls.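 The calls were made as follows, unless noted: active = compounds whose cell count with miR-34 switched on is under 0.7 times the count with it off; inactive = the rest.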

Tests used:
[1] = stimulators of nuclear beta-catenin in C2C12, primary screen, imaging, WNT3A-conditioned medium, mouse C2C12, NPC library (AID 1117326; in the data active = nuclear beta-catenin stimulation mostly above about 4.2%, no sharp cut-off; inactive = mostly below about 10%; also: reference of the scale not given here); settings: stronger effect = higher value
[2] = stimulators of insulin release from INS-1E, primary screen, cell-based, 5 mM glucose, NPC library (AID 1117329;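 active = compound raises insulin release from rat beta cells at 5 mM glucose, no numeric limit stated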; also: reference of the scale not given here); settings: rat INS-1E insulin secretion, at 10 µM, stronger effect = higher value
[3] = growth inhibition of GSK3B-pretreated HCT116 cells – cell-based, CellTiter-Glo, 0.2 to 20 µM (AID 1117336;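 active = compounds lowering colon cancer cell viability after pretreatment blocking the GSK3B kinase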); settings: HCT116 viability after GSK3B inhibitor, at 20 µM, stronger effect = higher value
[4] = inhibition of endothelial tube formation, primary screen, imaging, VEGF stimulated, CD31 staining, tube area, NPC library (AID 1117340;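 active = compound that reduces growth-factor-driven endothelial tube area in a mixed cell culture, no cutoff stated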); settings: VEGF-stimulated ADSC/ECFC co-culture, at 10 µM, stronger effect = higher value
[5] = glucagon-like peptide 1 release enhancers, primary assay, NCI-H716 cell line, NPC library (AID 1117341;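 active = compound raises GLP1 secretion from the human gut endocrine cells, with no numeric limit stated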; also: reference of the scale not given here); settings: NCI-H716 cells, at 10 µM, stronger effect = higher value
[6] = HCT116 colon cancer cell growth inhibition, primary screen, CellTiter-Glo luminescence, NPC library (AID 1117342;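 active = compounds that lower survival of HCT116 colon cancer cells in the luminescence readout, no numeric limit stated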); settings: at 20 µM (top of the series)
[7] = CellTiter-Glo luminescent readout of SW480 viability loss, NPC library primary (AID 1117343;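 active = compounds that lower viability of the colon cancer cells in the luminescence readout, with no numeric limit stated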); settings: CellTiter-Glo luminescence; at 20 µM (top of the series) unless noted
[8] = decreased DLD-1 cellular survival, CellTiter-Glo luminescent readout, NPC compound collection, primary HTS (AID 1117346;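 active = compounds that lower survival of DLD-1 colon cancer cells in the luminescence readout, no cutoff given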); settings: DLD-1 viability, CellTiter-Glo luminescence; at 20 µM (top of the series)
[9] = system: Aerobactin synthetase IucA (Klebsiella pneumoniae); assay: IucA aerobactin synthetase inhibitors, biochemical, Tocris library, absorbance (AID 1345561; call rule not given here;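 also: 100% = enzyme without compound and 0% = no enzyme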); settings: purified IucA enzyme assay, absorbance (OD) read-out; stronger effect = lower value;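 tested at 8 µM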
[10] = sensitizers of A549 cells to miR-34 induction, primary screen, imaging, A549 dox-inducible miR-34, nuclei and caspase counts (AID 1347080); settings: A549 miR-34 inducible, Hoechst nuclei count, 48 h
[11] = viability rescue of complex I mutant cybrids, primary screen, cell-based, galactose medium, ATP luminescence (AID 1645843;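 active = z-score of at least 1.8 in each of two replicates, scored against plate mean and spread of sample wells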;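 also: positive z means more ATP and so rescue of galactose-driven cybrid death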); settings: complex I mutant cybrid cells, 72 h, stronger effect = higher value
[12] = liver-stage malaria parasite growth inhibition, primary screen, cell-based, HepG2, luciferase luminescence, HepG2 viability (AID 624349; in the data active = parasite load remaining mostly below about 12%, no sharp cut-off; inactive = mostly above about 10%;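 also: 100% = mean of DMSO negative control wells on the same plate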); settings: P. berghei liver stage in HepG2, luciferase luminescence, concentration not given here; parasite load remaining: stronger effect = lower value; viability: measured here: HepG2 viability without parasites
[13] = survival rescue of mitochondrial mutant cells in low glucose, primary screen, MELAS cybrids, Rieske KO mouse fibroblasts, CellTiter-Glo (AID 1508586);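 also: z relative to plate mean and SD of compound and empty wells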
[14] = growth inhibition of DIPG glioma cells, dose response, cell-based, SU-DIPG-XIII, MIPE4.0, CellTiter-Glo, qHTS (AID 1347061; cut-off not given, nearly all actives have AC50 up to about 37 µM;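 also: cells exposed to compound for 48 hours before readout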); settings: SU-DIPG-XIII viability, CellTiter-Glo ATP luminescence
[15] = stronger effect = lower value, cell number ratio, induced over uninduced
[16] = measured here: relative caspase fold change +Dox/-Dox
[17] = measured here: total cells with miR-34 induction, stronger effect = lower value
[18] = measured here: total cells without miR-34 induction

Structure (SMILES)	nuclear beta-catenin stimulation ([1]; at 10 µM)	nuclear beta-catenin stimulation ([1]; stimulation, at 2 µM) [%]	insulin secretion stimulation [2]	viability decrease [3]	tube area decrease [4]	GLP1 secretion stimulation [5]	inhibition of viability [6]	viability decrease (inhibition) [7]	viability decrease (inhibition) [8]	remaining activity [9]	fold change [10, 15]	fold change [10, 16]	cell count [10, 17]	cell count [10, 18]	z-score [11]	parasite load remaining [12]	viability [12] [%]	z-score ([13]; MELAS cybrid survival, CellTiter-Glo 48 h, stronger effect = higher value)	z-score ([13]; Rieske KO mouse fibroblast survival, CellTiter-Glo 72 h)	outcome [14]
O=S1(=O)c2cccc3cccc(c23)N1CCCN1CCN(c2ccc(F)cc2)CC1	1.8% (inactive)	17.7	3.4% (inactive)	74.5% (active)	-3% (inactive)	0.3% (inactive)	104% (active)	136% (active)	84.5% (active)	92.7% (inactive)	0.902 (inactive)	1.69	7340	8140	-0.675 (inactive)	–	–	–	–	–
CCOC(=O)c1cnc2c(cnn2CC)c1NN=C(C)C	-1.1% (inactive)	1.4	5.8% (inactive)	-110% (inactive)	-6% (inactive)	0.7% (inactive)	29.6% (inactive)	21.1% (inactive)	27.5% (inactive)	115% (inactive)	1 (inactive) and 0.89 (inactive) and 0.857 (inactive)	1.06 and 0.8 and 1.84	7810 and 7710 and 8880	7780 and 8670 and 10400	1.13 (inactive) and 2.63 (active) and 1.51 (inactive)	33.1% (inactive)	68.5	1.91	2.39	–
OC(CN1CCC(Cc2ccc(F)cc2)CC1)c1ccc(Cl)cc1 (stereo not given)	2% (inactive)	2.8	2.2% (inactive)	78.9% (active)	-4.2% (inactive)	2.9% (inactive)	78.6% (active)	67.1% (active)	75.2% (active)	78.5% (inactive)	1.15 (inactive) and 0.894 (inactive)	0.858 and 1.23	6880 and 8360	6000 and 9350	-0.6 (inactive) and 0.185 (inactive)	–	–	–	–	inactive
FC(F)(F)c1ccccc1-n1ccnc1	1.3% (inactive)	-0.4	1.7% (inactive)	2% (inactive)	-7.9% (inactive)	-1.9% (inactive)	2.03% (inactive)	-83.5% (inactive)	4.5% (inactive)	102% (inactive)	0.976 (inactive) and 0.948 (inactive) and 0.969 (inactive)	1.92 and 1.05 and 0.962	9410 and 5980 and 9120	9640 and 6310 and 9410	0.425 (inactive) and 1.96 (inactive)	–	–	–	–	–
